Screening results: PubChem, several laboratories
Hits are enriched below; roughly 4.7% of the tested compounds scored in any of these assays.
HSP90 inh: inhibitors of HSP90 luciferase refolding in rabbit reticulocyte lysate; AID 1789; luciferase refolding luminescence, 3 h; inhibition, % at 5.6 µM; 290,000 compounds, 0.91% hits;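 active means inhibition above the screen-wide mean plus 3 SD, computed separately per campaign, cut at about 16% in these data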;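 further: 0% = DMSO wells and 100% = 60 µM geldanamycin wells; inhibitors lower the luminescence because luciferase stays unfolded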
TROY signal inh: blocks TROY-dependent signaling in reporter cells; 360,000 compounds, 0.98% hits; Q293 LMP1-TROYcd NF-kB luciferase reporter, 4 h; inhibition, % at 10 µM; AID 1347056;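 active means compounds whose plate-normalised and pattern-corrected inhibition of the luciferase reporter signal at the single screening dose is 50% or more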
EBV LMP1 NFkB: inhibitors of Epstein-Barr LMP1-induced NF-kappaB reporter | inhibition, % at 12.5 µM | AID 504558 | 350,000 compounds, 0.69% hits | LMP1-induced NF-kappaB luciferase reporter cells, luminescence; in the data active means inhibition above about 41%;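 further: 0% = neutral control wells and 100% = reference inhibitor control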
HSF1 inhib: HSF1 inhibition; NIH3T3-HGL HSE-luciferase, MG132-induced, luminescence 8 h; active compounds read low; activity change, negative = inhibition, % at 7.5 µM (by protocol); 300,000 compounds, 0.77% hits; AID 2098;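 active means more than half of replicate wells show activity change below -50%, luminescence cut by over half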;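 further: luciferase reports HSF-1 transcriptional activity via heat shock element; 0% = median of DMSO wells and -100% = zero luminescence signal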
HSF-1 act: increases HSF-1 driven luciferase reporter signal; NIH3T3-HGL HSF-1 luciferase reporter, MG132, 8 h; 100% = twice DMSO control signal; activation, % at 9 µM; 300,000 compounds, 1.7% hits;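 active means mean replicate activation of at least 50% with a set share of replicates each reaching 50%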;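 further: 0% = median of the neutral control wells and 100% = twice that signal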
TWEAK Fn14 block: inhibitors of TWEAK-Fn14 interaction signaling | TWEAK-stimulated Fn14 reporter cells, luciferase luminescence, 8 h | inhibition, % at 10 µM | 360,000 compounds, 2% hits | AID 1159606; in the data active means inhibition above about 50%
Numbers without * were called inactive; x = not tested or not shown.

SMILES	HSP90 inh	TROY signal inh	EBV LMP1 NFkB	HSF1 inhib	HSF-1 act	TWEAK Fn14 block
COc1cccc(/C=c2\s/c(=C\C(=O)C(C)(C)C)[nH]c2=O)c1	-4.9	15.4	-5.6	-0.1	10.3	55.7*
CC1CCN(CCOc2ccc(C(=O)c3ccccc3)cc2)CC1	2.5	4.3	79.5*	-6.5	-5.2	4.2
CCOC(=O)CSc1ccc2nnc(-c3cccs3)n2n1	-0.8	11.6	-8.2	-1.7	13.0	20.8
Cc1ccsc1/C=N/NC(=O)c1sccc1C	1.8	-46.4	-5.4	31.1	63.8*	1.2
Cc1ccc(S(=O)(=O)N(C)C[C@H]2OCCCC[C@@H](C)Oc3ccc(NC(=O)Cc4ccccc4)cc3C(=O)N([C@H](C)CO)C[C@@H]2C)cc1	x	9.9	-6.3	x	x	11.4
COc1ccc2nc(C)cc(N/N=C/c3ccccc3)c2c1	x	-71.5	-20.9	x	x	-112.6
COc1ccc(-c2nnc(Sc3nc4ccccc4o3)c3ccccc23)cc1	3.1	-21.5	0.5	-9.1	-13.4	74.4*
O=S1(=O)CC(N2CCCCC2)C(N2CCCCC2)C1 (stereo not given)	4.5	-1.2	50.9*	-3.4	-0.3	-14.9
COc1cc(Nc2ccn3nc(-c4ccccc4Cl)cc3n2)cc(OC)c1OC	x	-6.7	x	x	x	60.5*
Cc1c2cnn(CC(=O)O)c(=O)c2c(C)n1Cc1ccccc1	-2.2	-3.6	-6.9	-5.4	-19.2	13.1
COc1ccc(C(=O)N=c2sc3c(C)ccc(OC)c3n2C)cc1OC	8.9	7.3	-15.3	41.5	62.4*	-22.8
CCCC[C@@H]1CC2=C(C(=O)OC(C)(C)O2)[C@@H](c2ccc(F)cc2)O1	x	-3.5	x	x	x	9.6
Cc1cc(C)c2nc(NNC(=O)c3cc(-c4cccs4)nc4ccccc34)sc2c1	5.3	12.3	16.4	-4.5	-5.4	35.7
CCSc1nnc(NC(=O)C2CCCN(C(=O)c3ccc(Cl)cc3)C2)s1 (stereo not given)	x	-6.5	2.7	x	x	5.1
COc1ccc([N+](=O)[O-])cc1NC(=O)COC(=O)C12CC3CC(CC(O)(C3)C1)C2	x	11.4	-8.6	x	x	11.1
COc1cc(/C=N/NC(N)=S)cc(Br)c1OCc1ccccc1F	3.0	11.8	-49.0	-15.3	-21.8	64.1*
CCc1ccc([C@H]2[C@@H]3C(=O)C[C@@H]4C(=O)N(C5CCCCC5)C(=O)[C@@H]4[C@@H]3CN2S(=O)(=O)c2ccc(C)cc2)cc1	x	20.3	x	x	x	-56.0
COc1ccc(CC(=O)Nc2cccc(-c3nnc(-c4ccco4)o3)c2)cc1	-0.5	-31.0	11.9	9.8	12.7	33.2
Clc1ccc(-c2ccc(SCc3ccccn3)nn2)cc1	3.6	-57.8	-22.6	47.1	80.7*	8.3
CNC[C@H](Cc1ccccc1)NC[C@@H](Cc1cccc2ccccc12)NCCc1ccc(C)cc1	0.0	-1.4	-8.2	-90.6*	-92.2	-44.4
Cc1ccc(S(=O)(=O)c2nc(S(=O)(=O)c3ccc(C)cc3)c(N3CCN(CCO)CC3)s2)cc1	0.0	13.7	13.2	9.6	56.8*	19.1
Clc1cccc(CN2CCCCCC2)c1	-0.2	-9.5	80.2*	2.6	-11.0	2.1
Cc1nn(-c2cccc(Cl)c2)c2c1C(c1ccncc1)C(C#N)=C(N)O2 (stereo not given)	3.8	16.5	3.2	67.0	82.1*	5.8
O=C(Nc1ccc(N2CCOCC2)cc1)c1nc2ccccc2s1	-1.2	54.8*	19.9	-3.6	-24.8	40.3
CNC(=O)C[C@H]1C(=O)N(C2CCCCC2)C[C@@H]1c1ccc(Br)cc1	x	-11.9	-2.5	x	x	21.7
COc1ccc(CN2C(=O)C(CC(=O)NCc3cccs3)CC(C(=O)N(C(C)C)C(C)C)=C2C)cc1 (stereo not given)	x	7.3	1.4	x	x	-3.8
Cc1cc(NC(=O)CSc2nnc(C3CC3)n2C)no1	-1.7	0.6	-2.6	-1.7	-5.7	-23.2
CC(=O)NC(C)(c1ccccc1)c1nc(-c2ccc(F)c(Cl)c2)cs1 (stereo not given)	x	12.9	x	x	x	-10.1
CCCCSc1ncc(C(=O)OCC)c(N)n1	3.7	-61.8	-20.3	31.2	64.2*	11.3
COc1ccc(-c2nc3cc(C)c(Br)c(C)n3c2Cc2ccc(C)cc2)cc1OC	x	-7.0	x	x	x	-13.3
